HCV inh – blocks hepatitis C virus; Huh7.5.1 HCVcc-Cre infection, luciferase reporter, 44 h; Potency, µM (doses to about 41.8 µM), hits mostly inhibitors; hit rate 3.4% among 340,000; active = well fitted inhibition curve with a large enough effect; inconclusive = small, poorly fitted or top-dose-only effect, or another doubt; inactive = no such curve, though single readings can be large or run the other way
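Cells seeded at 1,000/well and cultured 4 h, then compounds added followed by HCVcc-Cre virus (~0.5 moi). After 44 h further culture, luciferase substrate was added, plates held 15 min at room temperature, and luminescence read for 15 sec.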
VACV mCherry inh – inhibitors of vaccinia virus infection (mCherry reporter signal); Vaccinia virus mCherry reporter infection, fluorescence; Potency, µM (titrated, usually from 36.5 µM), usual class: inhibitors; hit rate 0.63% among 310,000; AID 720579; calls by dose curve; tested in A549 cells; note: nearly all actives have a fitted effect of over 35% in size
HCMV inh – blocks human cytomegalovirus replication; AID 1259415; HFF cells, HCMV-luciferase reporter, 72 h; active compounds read low; activity change, negative = inhibition, % at 57.5 µM; hit rate 4.5% among 410,000; in the data active = activity change below about -60%; inconclusive = no clear call, values can overlap the other calls; inactive = above about -39%
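After 16 h attachment at 37C, HFF cells received test compound and HCMV-luciferase (1 PFU/cell); reporter luminescence read 72 h later, data normalized against buffer-only and known inhibitor Salinomycin.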
FMDV antiviral – blocks foot and mouth disease virus; FMDV antiviral cell-based qHTS; Potency, µM (series often up to 57.9 µM), usual class: inhibitors; hit rate 1.2% among 410,000; calls by dose curve; tested in HEK293T cells; note: read-out not given here; nearly all actives have a fitted effect of over 45% in size
VACV Venus inh – vaccinia inhibition (Venus reporter) | Vaccinia virus Venus reporter expression, fluorescence | Potency, µM (series often up to 36.5 µM), hits mostly inhibitors | hit rate 0.46% among 330,000 | AID 720580; calls by dose curve; tested in A549 cells; note: nearly all actives have a fitted effect of over 30% in size
A number is an active result; . = inactive; ? = inconclusive; / = no result given; + = active, no number. This is a sample that favours compounds with a hit; in the whole collection about 7.3% have one here.

SMILES	HCV inh	VACV mCherry inh	HCMV inh	FMDV antiviral	VACV Venus inh
Cc1ccc(Cl)cc1N1CCN(C(=O)C2CCN(S(C)(=O)=O)CC2)CC1	.	.	-64	?	.
CCn1ccnc1CN(C)Cc1cn[nH]c1-c1ccc(OC)c(F)c1	.	.	-72	.	.
CC(C)Cc1nc2oc3c(NCc4cccnc4)ncnc3c2c2c1CCC2	?	/	.	.	/
COc1ccccc1NC(=O)CN(C)S(=O)(=O)c1ccc2c(c1)c(=O)n(C)c(=O)n2C	/	.	.	.	.
CC(C)(C)OC(=O)N1CCC(c2c(C(=O)N3CCCCC3)cnn2-c2ccc(F)cc2F)CC1	/	.	.	.	.
CCOC(=O)c1c(C)n(C)c2cc(Br)c(C)cc12	8.9µM	?	.	/	.
COc1ccc(-n2c(=O)c3ccccc3c3ccccc3c2=O)cc1	.	.	.	?	.
COc1cc(C(=O)Nc2ccc(S(=O)(=O)NC(C)(C)C)cc2)cc(OC)c1OC	13µM	/	.	.	/
COc1ccc(-c2noc(-c3ccc(NCc4ccccc4OC)c([N+](=O)[O-])c3)n2)cc1	/	.	.	.	.
CCOc1ncccc1C(=O)NCCc1ccc(S(N)(=O)=O)cc1	.	.	-67	.	.
CCn1cc(C(=O)NCc2ccc3c(c2)OCO3)c(=O)c2cc(F)c(N3CCN(C(=O)c4ccco4)CC3)cc21	?	11.2µM	-73.0	14.1µM	12.6µM
CC(=O)N1CC(C)Sc2ccc(S(=O)(=O)NCCc3ccccc3)cc21 (configuration not stated)	?	/	+	.	/
Cc1cc(C)c2oc(C(=O)Nc3nc4ccc(Cl)cc4s3)cc(=O)c2c1	/	.	.	.	.
O=C(Nc1cccc2ncccc12)c1ccc(Br)c([N+](=O)[O-])c1	13µM	.	-63	.	.
FC(F)(F)c1ccc(CN2C[C@@H]3C(c4ccc(C(F)(F)F)cc4)C4(c5cccnc5)CC3(C4)[C@H]2c2ccccc2)cc1 (some centres not stated)	.	.	-72.8	?	.
COC(=O)c1ccc(/C=C2/SC(=S)N(CCCC(=O)Nc3ccccn3)C2=O)cc1	.	.	-84.7	.	.
Cc1nn(C)cc1C(=O)Nc1cc(Oc2ccc(Cl)cc2)cc([N+](=O)[O-])c1	?	/	.	.	/
Cn1c(=O)oc2cc(S(=O)(=O)N3CCC(C(=O)N4CCN(c5ccccc5F)CC4)CC3)ccc21	/	.	.	.	.
COc1cc(C2c3cc4c(cc3C(OC(C)=O)[C@H]3COC(=O)C23)OCO4)cc(OC)c1OC (some centres not stated)	/	.	/	.	.
CCc1ccccc1N1C(=O)/C(=C/c2ccc(N3CCN(C)CC3)o2)C(=O)NC1=S	.	.	?	.	.
CCCCCCc1cc2cc(-c3nnc(-c4ccccc4OC)o3)c(=O)oc2cc1O	.	?	-73.6	?	.
COc1ccccc1C(=O)Nc1nc(-c2ccc(Br)cc2)ns1	/	.	.	.	.
N#Cc1c(-c2ccccc2F)cc(C2CC2)nc1SCC(=O)c1cccs1	.	.	?	.	.
Cc1ccccc1C(=O)Nc1nc(-c2ccc(Br)cc2)ns1	/	?	-95	?	?
CC(=O)OCC1(C)CN(c2ccccc2)N(C(C)=O)C1=O (configuration not stated)	.	/	?	.	/
SMILES	HCV inh	VACV mCherry inh	HCMV inh	FMDV antiviral	VACV Venus inh
CCCS(=O)(=O)NC(=O)C1(C)CCCN(C(=O)c2cc(-c3cccs3)oc2C)C1 (configuration not stated)	/	.	.	.	.
CCO[C@H]1OC(C(=O)N2CCN(C)CC2)=C[C@@H](C)[C@@H]1CCCO	.	.	-96.8	.	.
Cc1nc(-c2ccc(C)c(S(=O)(=O)N3CCC(C(=O)Nc4ccc(Cl)cc4)CC3)c2)no1	/	.	-74.8	.	?
CC(C)(C)OC(=O)N(CCc1ccccc1)Cc1ccc(OCc2cccc(NC(=O)C3CC3)c2)cc1	13µM	.	?	22µM	.
Cc1ccc2nc(N(CCCN(C)C)C(=O)c3ccco3)sc2c1	10µM	.	.	.	.
CCCCCCc1cc2cc(-c3nnc(-c4ccccc4O)o3)c(=O)oc2cc1O	?	.	-104.1	?	.
Cc1ccc2nc(Nc3nc(CSc4nnc(C)s4)cc(=O)[nH]3)nc(C)c2c1	?	.	-81	.	.
COc1ccccc1NS(=O)(=O)c1ccc2c(c1)N(C(C)=O)CC(C)S2 (configuration not stated)	.	/	?	.	/
COc1ccccc1NC(=O)c1ccc(NC(=O)COC(=O)C2(C)CC2(Cl)Cl)cc1 (configuration not stated)	.	.	.	35µM	.
COc1ccc(C2=C(C)C(=NCCCN3CCN(c4cc(C)ccc4C)CC3)NS2(=O)=O)cc1	/	?	-91	.	?
CC(=O)c1cc(-c2ccccc2)n(CC(=O)NCc2ccccc2C)c1C	/	.	.	.	.
CCOc1ccccc1NC(=O)c1ccc(NC(=O)C2CCCO2)cc1 (configuration not stated)	11.2µM	.	?	.	.
O=C(CCSc1nc2ccccc2s1)N/N=C/c1c(O)ccc2ccccc12	3.2µM	/	-99	.	/
COc1ccc(NC(=O)C2CCCN(c3ncnc4onc(C)c34)C2)cc1OC (configuration not stated)	/	.	.	?	.
CCC(C)Oc1ccc(C(=O)Nc2ccc(CN3CCOCC3)cc2)cc1 (configuration not stated)	25µM	/	-80	?	/
COc1ccccc1C(=O)Nc1ccccc1OCc1cc(=O)n2cc(C)sc2n1	/	.	.	.	.
O=C(Nc1ccc(N2CCN(C(=O)c3ccco3)CC2)cc1)c1ccc([N+](=O)[O-])cc1Cl	?	/	.	?	/
Cc1ccc(S(=O)(=O)Nc2ccc3c(c2)CC(=O)N([C@H](C)CO)C[C@@H](C)[C@H](CN(C)S(=O)(=O)c2ccccc2)O3)cc1	.	.	.	.	.
CS(=O)CC(O)(c1ccc(F)cc1)C1CC1 (configuration not stated)	/	.	.	.	.
COc1cc(NS(=O)(=O)c2ccc(NC(=O)c3ccc(Cl)cc3Cl)cc2)nc(OC)n1	/	.	.	.	.
Cc1ccc(CCNc2nc3c(S(=O)(=O)c4ccc(C)cc4)nnn3c3ccsc23)cc1	/	.	.	.	.
COc1ccc(NS(=O)(=O)c2ccc(N3CCCC3=O)cc2)cn1	?	.	?	.	.
O=[N+]([O-])c1ccc2c(c1)/C(=C/c1ccc(C=S)cc1)C=C2	/	.	/	/	.
O=C(/C=C/c1ccccc1)NC(NC(=S)Nc1cc(Cl)ccc1Cl)C(Cl)(Cl)Cl (configuration not stated)	?	10µM	.	.	?
COc1ccc(C(=O)N2CCN(c3ccc(NC(=O)c4cccs4)cc3)CC2)cc1	?	.	-68	?	.
CCOc1ccc(CCNC(=O)c2ccc(CNS(=O)(=O)c3ccccc3)cc2)cc1OCC	?	.	-71.6	28.2µM	.

Assay outcomes deposited in PubChem by National Center for Advancing Translational Sciences (NCATS).
